In the OligoGym collection:

The sequences below were run against HBB (assay: pooled miR-30 sensor sort-seq; sequence = guide strand). Details: shRNA.
Also: reference of the scale not given here.

| Sequence | sensor-assay potency score (higher = more potent) |
| --- | --- |
| TTTGCCAAAGTGATGGGCCAGC | -0.758 |
| TTTAGTAGTTGGACTTAGGGAA | 0.165 |
| TTCTTTGCCAAAGTGATGGGCC | -0.0247 |
| ATCAGGAGTGGACAGATCCCCA | -1.55 |
| TCACTCAGTGTGGCAAAGGTGC | -1.09 |
| ACCACCAACTTCATCCACGTTC | -1.74 |
| TAGACCACCAGCAGCCTGCCCA | -0.865 |

Each sequence was assayed against HBD in the same assay as above. Details: shRNA.

| Sequence | sensor-assay potency score (higher = more potent) |
| --- | --- |
| AATTCCTTGCCAAAGTTGCGGG | -0.612 |
| TCAGCTGAGAAAAAGTGCCCTT | -0.0837 |
| ATTCCTTGCCAAAGTTGCGGGC | -0.495 |
| ACACACACCAGCACATTGCCCA | -0.428 |
| TAGACCACCAGTAATCTGCCCA | -0.29 |
| TTCACTTTGCCCCACAGGGCAT | -0.844 |
| AACAGCATCAGGAGAGGACAGA | -1.5 |
| AGCCACACCAGCCACCACCTTC | -1.62 |
| ACCACCAACTGCATCCACGTTC | -1.79 |
| ACTAAAGGCACCTAGCACCTTC | -0.765 |

These sequences were tested against HBM in the same assay as above. Details: shRNA.

| Sequence | sensor-assay potency score (higher = more potent) |
| --- | --- |
| TCAGGTCCCAGACCTGCGCGAT | -1.04 |
| ATTAGCAGCGGAAAGTTGGCTG | 0.235 |
| TGCGGGAAGTAGACCTTGGTGC | -0.583 |
| AACACTGGATTAGCAGCGGAAA | -1.52 |
| TGCATTTGCACGGTGAACTCGT | 0.113 |
| TTGGTGCTGGGGTACACCGTGA | -1.01 |
| TGAACTCGTCCTGCAGGTGGGA | -0.648 |
| TCCACGTGCTGCACCGCCGCGC | -1.37 |
| TTGTCCACGTGCTGCACCGCCG | -1.46 |
| TTGCACGGTGAACTCGTCCTGC | 0.462 |
| TGCACGGTGAACTCGTCCTGCA | -1.03 |
| TTTGCACGGTGAACTCGTCCTG | 0.188 |

These sequences were tested against HBQ1 in the same assay as above. Details: shRNA.

| Sequence | sensor-assay potency score (higher = more potent) |
| --- | --- |
| TTGCTGCCCAGCTTCTTCCACA | -1.27 |
| TAGGTCGTCCAGGCGCTCCACG | -1.23 |
| ATAACGTGGCTCAGGAACTTGT | -1.13 |
| TTACCAGCAGGCAGTGGCCCAG | -1.7 |
| AAGTAGGTCTTCGTGGCGGGGA | -0.359 |
| TAGACGCCGACGTTGCTGCCCA | -0.72 |
| AAGTCTCCGGGGTAGTGCCGGG | -1.01 |
| TGGGAGAAGTAGGTCTTCGTGG | -0.972 |
| TGTCGTGTAGACGCCGACGTTG | -0.887 |
| TGGGCTCTGACTTGTGAGGAGC | -1.65 |
